Compound activity (PubChem)
APP transl inh: inhibitors of APP translation via 5'UTR reporter, primary screen, APP 5'UTR luciferase, SH-SY5Y cells. SH-SY5Y APP 5'UTR-luciferase reporter, luminescence. inhibition, % at 2 µM. 190,000 tested, 0.82% active. AID 1285, 2008;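 active means inhibition above a set limit, derived from the sample mean plus 3 SD, cut at about 45% in these data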
NF-kB neuron act: activators of NF-kB expression in neurons, primary screen, cell-based, HTS. human neuronal cells, NF-kB reporter expression; active compounds read high. fold change at 12.5 µM. 190,000 tested, 1.6% active. AID 1239, 2008; in the data active means fold change above about 3.3
STAT1 act: STAT1 signaling activators, primary screen, cell-based, HTS, luciferase reporter | activation (% of control), % at 5.5 µM | 200,000 tested, 2.6% active | NIH 3T3 STAT1-luciferase reporter, IFN-gamma, luminescence; 100% = IFN-gamma alone, no compound;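 active means activation above the screen-wide mean activation plus 3 SD, cut at about 130% in these data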
APP 5'UTR act: activators of APP 5'UTR luciferase reporter, primary screen, SH-SY5Y cells; SH-SY5Y APP 5'UTR luciferase reporter, luminescence; zero percent = DMSO vehicle wells; activation, % at 2 µM; 190,000 tested, 1% active;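 active means activation above a set limit, based on mean plus 3 SD of controls, cut at about 140% in these data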
Wee1 degr inh: Wee1 degradation inhibitors, primary screen, cell-based, HeLa, Wee1K328M-luciferase, luminescence; reporter increase, % at 5 µM; HeLa Luc-Wee1K328M stability; 100% = proteasome inhibitor MG132 effect; 220,000 tested, 1.2% active; Wee1-like protein kinase (Homo sapiens), P30291; AID 1321, 2008;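 active means activation above the mean of all tested compounds plus 3 SD, set per screening run, cut at about 8.8% in these data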;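 further: cells exposed to compound for 20 h before luminescence read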
Target sequence (P30291 whole entry K328M): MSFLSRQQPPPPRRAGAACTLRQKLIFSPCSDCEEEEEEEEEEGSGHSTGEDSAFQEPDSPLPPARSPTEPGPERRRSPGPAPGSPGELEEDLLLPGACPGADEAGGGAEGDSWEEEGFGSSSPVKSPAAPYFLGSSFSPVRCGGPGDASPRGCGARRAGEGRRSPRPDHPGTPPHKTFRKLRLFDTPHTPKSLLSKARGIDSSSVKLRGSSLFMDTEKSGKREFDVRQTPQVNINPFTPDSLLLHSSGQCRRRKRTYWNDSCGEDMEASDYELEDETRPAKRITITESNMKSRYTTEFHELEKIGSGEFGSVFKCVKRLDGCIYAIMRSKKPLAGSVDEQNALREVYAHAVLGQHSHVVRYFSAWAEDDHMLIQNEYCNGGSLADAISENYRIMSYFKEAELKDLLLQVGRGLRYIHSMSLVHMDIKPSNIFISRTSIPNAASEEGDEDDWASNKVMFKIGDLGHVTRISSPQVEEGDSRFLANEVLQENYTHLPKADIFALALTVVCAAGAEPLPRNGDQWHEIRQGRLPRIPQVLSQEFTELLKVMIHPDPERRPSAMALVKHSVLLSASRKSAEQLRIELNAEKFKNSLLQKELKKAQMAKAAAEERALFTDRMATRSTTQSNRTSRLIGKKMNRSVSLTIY
Hsp70 act: Hsp70 transcriptional activators, primary screen, cell-based, HeLa, Hsp70 promoter luciferase, luminescence, 10 µM | HeLa Hsp70 promoter luciferase reporter; scaled: vehicle 0, proteasome-inhibitor control 100% | activation, % at 10 µM | 200,000 tested, 0.04% active | AID 1203, 2008;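 active means activation above the mean across all tested compounds plus 3 SD, cutoff set per campaign, cut at about 5.5% in these data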
Large screens that a line does not name were inactive. In the library only some 4.8% were active in any assay of this set; here they are far more common.

Cc1ccc(-c2nn(-c3ccccc3)cc2CSC(=N)N)cc1	NF-kB neuron act 4.9
O=C(CSc1nnc(-c2ccc(F)cc2)c2ccccc12)Nc1ccccc1	Wee1 degr inh 10.1
Cc1cc(C)nc(NC(=O)/C=C/c2ccccc2Cl)c1	none
Cc1ccc(NC2=NCCC2)cc1Cl	none
CC(C)CCSc1nc(N2CCOCC2)c2c(c1C#N)CC(C)(C)OC2	none
CC1CCc2nc(NC(=O)Cc3cccs3)sc2C1 (centres undefined)	NF-kB neuron act 4.3, STAT1 act 143
c1ccc(-c2nnc(-c3ccccc3)o2)cc1	NF-kB neuron act 4.6, STAT1 act 139, APP 5'UTR act 163
CCOC(=O)c1sc2nc3n(c(=O)c2c1C)CCCCC3	STAT1 act 132.9
Cc1cc(C(=O)CSc2nncn2C)c(C)n1-c1ccccc1	NF-kB neuron act 4.2
O=C(NCc1ccco1)c1cc(-c2cccs2)on1	NF-kB neuron act 5.18, STAT1 act 129.8
CCOc1ccc(Cc2nc(C)c(CC(=O)N3CCCCC3)c(=O)[nH]2)cc1	none
Cc1sc(C(C2C(=O)CC(C)(C)CC2=O)C2C(=O)CC(C)(C)CC2=O)cc1[N+](=O)[O-]	none
Cc1ccc(C(=O)NNC(=S)Nc2cccc3ccccc23)s1	APP 5'UTR act 150
Clc1ccccc1-c1nc(-c2ccccc2)n[nH]1	NF-kB neuron act 4, STAT1 act 132
Cc1cc(C(=O)N/N=C/c2cccc([N+](=O)[O-])c2)c(C)o1	none
COc1cccc(-c2nc3sc4c(c3c(=O)[nH]2)CCCCC4)c1	APP 5'UTR act 184
O=C(/C=C/c1cccs1)N1CCCCC1	STAT1 act 130
COC(=O)C1=C(O)/C(=C\c2ccc(CNS(=O)(=O)c3ccc(Cl)cc3)o2)N=C1C	none
Cc1ccc2nc3cc([N+](=O)[O-])cc([N+](=O)[O-])c3cc2c1	APP transl inh 62.5, NF-kB neuron act 5.3
CCCCOC(=O)Nc1ccc(N(C)C)cc1	NF-kB neuron act 4, STAT1 act 144, APP 5'UTR act 171
Cc1ccc2oc(/N=C(\N)NC(=O)C3CC3)nc2c1	Wee1 degr inh 9.3 (no result: APP transl inh, NF-kB neuron act, STAT1 act, APP 5'UTR act, Hsp70 act)
CCCOc1ccc(/C=N/Nc2cccc([N+](=O)[O-])c2)c(O)c1	none
O=C(Nc1cccc(C(F)(F)F)c1)C1CCCN(c2ncccn2)C1 (centres undefined)	none
COc1ccc(/C(N)=N/OC(=O)Cc2cccs2)cc1	STAT1 act 139
O=c1cc(-c2ccc(Cl)cc2)[nH]c2ccccc12	none (no result: APP transl inh, NF-kB neuron act, STAT1 act, APP 5'UTR act, Hsp70 act)
CCC(=O)Nc1cccc(C(=O)/C=C/c2ccccc2)c1	NF-kB neuron act 8.8
CC(C)(C)NC(=S)N/N=C/c1c(Cl)cccc1Cl	none (no result: APP transl inh, NF-kB neuron act, STAT1 act, APP 5'UTR act, Hsp70 act)
COC(=O)c1cc(Br)ccc1NC(=O)Nc1ccccc1	none
O=C(Cn1cc2c(n1)CCCCC2)N1CCc2ccccc2C1	none
CN(C)C(=S)NC1(C)CCS(=O)(=O)C1 (centres undefined)	none
COc1ccc(-c2nc(N)ncc2Oc2ccccc2Br)c(O)c1	none
COc1cc(C)c(Cl)c(C)c1S(=O)(=O)NCc1cccnc1	APP transl inh 45.6
Cc1cc2oc(=O)cc(CN3CCc4ccccc43)c2cc1Cl	none
Cc1ccc(-c2nn(-c3ccccc3)cc2CO)o1	NF-kB neuron act 3.81, STAT1 act 147.5
O=C(N/N=C/c1cccc(F)c1)c1ccc(Cl)cc1	STAT1 act 138.0
C=CCN1C(=O)CSC1=Nc1ccc(O)cc1	NF-kB neuron act 3.4
Cc1ccc(-c2csc(N/N=C/c3ccco3)n2)cc1	none
CCCC(=O)NC(c1cccs1)c1cc(Cl)c2cccnc2c1O (centres undefined)	none
C=C(C)c1cccc(C(C)(C)NC(=O)N2CCN(CC(N)=O)CC2)c1	none (no result: APP 5'UTR act)
COCC(=O)Nc1nnc(-c2ccc(C(C)(C)C)cc2)s1	NF-kB neuron act 8.37, STAT1 act 135.8, APP 5'UTR act 141.7
COc1ccc(C(=O)Oc2ccc(/C=N/NC(=O)Cc3ccc([N+](=O)[O-])cc3)cc2)cc1	none
Oc1ccc(NCc2ccccc2OCc2ccccc2)cc1	none
